High-throughput results (PubChem)
DT40 TDP1 CPT: qHTS for Inhibitors of human tyrosyl-DNA phosphodiesterase 1 (TDP1): qHTS in cells in presence of CPT. chicken DT40 Tdp1-/-;hTDP1 cells + 20 nM CPT, ATP luminescence, 48 h. Potency, µM (highest dose often 46.2 µM), without a hit: top-dose activity change, negative = growth inhibition, hits mostly inhibitors. 12% of 420,000 active. AID 686979, 2013; note: potency is the fitted concentration of half-maximal effect; nearly all actives have a fitted effect of over 55% in size
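Chicken DT40 Tdp1-/- cells complemented with human TDP1, 400 cells/well, exposed to compounds plus 20 nM camptothecin for at least 48 h at 37 C; viability read as ATP content by CellTiter-Glo luminescence.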
HT1080 IDH1KD tx: qHTS for induction of synthetic lethality in tumor cells producing 2HG: qHTS for the HT-1080-IDH1KD cell line; HT-1080 IDH1 knockdown viability, ATP luminescence, 48 h; Potency, µM (titrated, usually from 46.1 µM), without a hit: at the top dose activity, negative = toxicity, most hits filed as cytotoxic; 2% of 360,000 active; AID 686971, 2013;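 note: potency is the fitted concentration of half-maximal effect; 0% = DMSO wells and -100% = cell-free medium wells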
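Luminescent ATP read-out (CellTiter-Glo, 10 min at room temperature) after 48 h compound exposure at 37 °C gave viability of IDH1-knockdown HT-1080 cells. Activity was normalised to DMSO and cell-free wells, then fitted as concentration-response curves.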
HT1080-NT tox: qHTS for induction of synthetic lethality in tumor cells producing 2HG: qHTS for the HT-1080-NT fibrosarcoma cell line | HT-1080-NT fibrosarcoma viability, CellTiter-Glo ATP luminescence, 48 h | Potency, µM (series often up to 46.1 µM), without a hit: at the top dose activity, negative = less viability, actives largely listed as cytotoxic | 1.6% of 360,000 active | AID 686970, 2013;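 note: NT is the 2HG producing partner of a matched IDH1 knockdown line; potency is the fitted concentration of half-maximal effect; 0% = DMSO-treated cells and -100% = media-only wells without cells; nearly all actives have a fitted effect of over 55% in size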
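Viability of the 2HG-overproducing fibrosarcoma line after 48 hours of compound exposure at 37 degrees C was determined by luminescence with CellTiter-Glo, and concentration-effect curves were then fitted and categorized.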
DT40 TDP1 no CPT: qHTS for Inhibitors of human tyrosyl-DNA phosphodiesterase 1 (TDP1): qHTS in cells in absence of CPT; DT40 Tdp1-/- hTDP1 cells, no CPT, ATP luminescence, 48 h; Potency, µM (titrated, usually from 46.2 µM), for the others: at the highest dose activity change, negative = growth inhibition, most hits filed as inhibitors; 15% of 420,000 active; AID 686978, 2013; note: potency is the fitted concentration of half-maximal effect; nearly all actives have a fitted effect of over 55% in size
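Readout: luminescence from CellTiter-Glo after 30 min in the dark at RT. Cells: DT40 Tdp1-/- with stable hTDP1, 400/well. Exposure: compounds alone, ≥48 hr, 37 °C.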
ALOX12 inh: Primary qHTS assay for inhibitors of human arachidonate 12S-lipoxygenase (ALOX12): Round 2 | 1.1% of 580,000 active | Polyunsaturated fatty acid lipoxygenase ALOX12 (Homo sapiens), P18054 | purified 12hLO, xylenol orange hydroperoxide absorbance | Potency, µM (series often up to 108 µM), inactives show top-dose activity change, negative = inhibition, most hits filed as inhibitors | AID 1671190, 2021; note: potency is the fitted concentration of half-maximal effect
Target sequence (P18054 whole entry, looked up): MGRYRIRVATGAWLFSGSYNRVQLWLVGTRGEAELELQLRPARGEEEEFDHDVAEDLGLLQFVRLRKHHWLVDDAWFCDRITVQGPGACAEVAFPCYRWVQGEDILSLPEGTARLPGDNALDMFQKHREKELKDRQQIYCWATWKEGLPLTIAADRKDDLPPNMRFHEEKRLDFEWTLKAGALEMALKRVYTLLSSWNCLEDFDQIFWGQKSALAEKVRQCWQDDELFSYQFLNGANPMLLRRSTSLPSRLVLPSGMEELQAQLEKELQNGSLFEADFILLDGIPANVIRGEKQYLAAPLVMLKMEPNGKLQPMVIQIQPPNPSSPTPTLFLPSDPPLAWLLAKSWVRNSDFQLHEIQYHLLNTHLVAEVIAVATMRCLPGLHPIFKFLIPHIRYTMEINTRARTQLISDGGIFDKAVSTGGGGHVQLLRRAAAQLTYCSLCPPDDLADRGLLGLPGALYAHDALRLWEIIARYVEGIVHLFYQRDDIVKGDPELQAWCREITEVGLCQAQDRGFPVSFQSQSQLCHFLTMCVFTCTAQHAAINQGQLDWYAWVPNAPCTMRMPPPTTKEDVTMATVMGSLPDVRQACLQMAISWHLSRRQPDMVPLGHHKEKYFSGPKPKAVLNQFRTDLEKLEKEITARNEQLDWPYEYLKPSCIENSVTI
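Hydroperoxide product was detected by ferrous iron/xylenol orange as the 573 to 405 nm absorbance ratio. Arachidonic acid at 40 uM (final) was turned over for 30 min at room temperature by 150 nM human 12hLO, pH 7.0 Hepes buffer, after 15 min compound preincubation.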
IL-1B inflam inh: qHTS for Inhibitors of Inflammasome Signaling: IL-1-beta AlphaLISA Primary Screen. THP-1 LPS/ATP IL-1B secretion, AlphaLISA, 16 h; active compounds read low. activity change, % at 57.5 µM. 4.7% of 360,000 active. AID 743279, 2014; in the data active = activity change below about -50%; inconclusive = mostly about -30% to -49%
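Secreted IL-1B measured by AlphaLISA bead assay after 16 h compound exposure of THP-1 cells; compounds (final up to 57.5 uM) added 1 h before LPS (250 ng/mL) and ATP (1.25 mM) stimulation; lower signal means less secretion.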
* hit, by the source's call; ? = inconclusive; nt = no result given; [ ] = remark or other dose. Many of the other results were omitted from the sample, so hits are more common in it than they were. Unless noted, calls come from the whole dose curve; as a rule, active = well fitted curve in the direction sought with a large enough effect; inconclusive = small, poorly fitted or top-dose-only effect, or another doubt; inactive = no such curve, though single readings can be large; an effect the other way counts as inactive or inconclusive. Unless noted, % is set by controls: 0 for no effect and ±100 for the full control effect.

SMILES | DT40 TDP1 CPT | HT1080 IDH1KD tx | HT1080-NT tox | DT40 TDP1 no CPT | ALOX12 inh | IL-1B inflam inh
O=C(Nc1ccc2oc(-c3ccc(F)cc3)cc(=O)c2c1)c1ccco1 | nt | nt | nt | nt | -21% | nt
Cc1ccc(S(=O)(=O)N2[C@@H](c3ccc(Cl)c(Cl)c3)C(C(=O)O)=C[C@H]2CC2CCCC2)cc1 | -2% | -2% | 1% | -6% | 28µM* | 16
Cc1cccc(C)c1NC(=O)CCSc1nc(-c2ccc3c(c2)OCO3)cc(C(F)(F)F)n1 | nt | nt | nt | nt | -20% | nt
O=C(/C=C/c1ccco1)Nc1ccc(Cl)c(-c2nc3cc(Cl)ccc3o2)c1 | ? | nt | nt | 26µM* | ? | nt
CCCCC[C@@H](C)N1C[C@H](COCc2ccccc2)Oc2cc(N3CC[C@H](N(C)C)C3)ccc2S1(=O)=O | ? | 15µM* | 21µM* | 18µM* | -7% | -82*
CCN(CC)CCC(c1ccc2c(c1)OCO2)c1c(O)cc(OC)cc1OC (centres undefined) | 21µM* | -15% | -6% | 18µM* | -1% | -26
O=C(CSc1nnnn1-c1ccccc1)NC(=O)Cc1ccccc1 | 1% | 0% | 3%[9.24 µM] | 6% | -24% | 8
COc1cccc(-c2c(C(=O)N/N=C/c3sccc3C)nnn2-c2nonc2N)c1 | -8% | -27% | -10% | 4% | -6% | -54*
CCOC(=O)c1c(NC(=S)NNS(=O)(=O)c2ccc(Br)cc2)sc2c1CCCCC2 | -2% | 1% | -3% | -26% | 32µM* | 22
Cc1cccc(NC(c2ccc(O)cc2)c2ccc3ccc(C)nc3c2O)n1 (centres undefined) | 23µM* | -13% | -1% | 16µM* | ? | -71*
CC(C)n1c(N2CCN(C(=O)Nc3ccc(Cl)cc3)CC2)nc2ccccc21 | -30% | -9% | 0% | -27% | 5% | -23
COC(=O)c1ccc(C23CC4(C2)[C@H](CN(CC2CCCCC2)[C@@H]4c2ccccc2)C3c2ccc(C(F)(F)F)cc2)cc1 (some centres undefined) | ? | -1% | -6% | ? | -13% | 0
COc1ccc(-c2nn(Cc3nc(-c4ccc(Br)cc4)no3)c(=O)c3ccccc23)cc1 | nt | nt | nt | nt | -6% | nt
CC(C)(C)NC(=O)CSc1nc2c(c(-c3cccs3)c1C#N)CCCC2 | nt | nt | nt | nt | -54% | nt
COc1ccc2[nH]c(C(=O)N3CCN4CCS(=O)(=O)N(C5CC5)C(=O)C4C3)cc2c1 (centres undefined) | nt | nt | nt | nt | 22µM* | nt
Cc1ccc(S(=O)(=O)Oc2cccc([N+](=O)[O-])c2)cc1 | 10µM* | -18% | -16% | ? | 3% | -19
N#CCCn1nc(-c2ccc(Br)cc2)cc1Nc1ccccc1NC(=O)C(F)(F)F | ? | ? | ? | ? | -30% | -78*
COc1ccc(C(=O)Oc2ccc(C#N)cc2)cc1OC | nt | nt | nt | nt | 6% | nt
O=C(Cn1c(-c2ccccc2)c[n+]2ccsc12)c1ccc([N+](=O)[O-])cc1 | 23µM* | ? | ? | 23µM* | -14% | 6
Cn1c(-c2ccc(F)cc2)cnc1NCc1cc2c(cc1[N+](=O)[O-])OCO2 | ? | -7% | -3% | 23µM* | ? | -64*
COc1ccc(S(=O)(=O)N2CCOC23CCN(S(=O)(=O)c2c(C)cc(C)cc2C)CC3)cc1 | ? | -5% | -26% | 16µM* | -13% | -9
Cc1cc(C(=O)Nc2ccccc2C(C)C)c2ccccc2n1 | nt | nt | nt | nt | 3% | nt
COc1ccc(N2CCN(C(=O)c3ccc(NS(=O)(=O)c4ccc(F)c(F)c4)cc3)CC2)cc1 | ? | -2% | -2% | ? | 0% | 6
